Compound activity deposited in PubChem BioAssay by Johns Hopkins Ion Channel Center.
TMEM16A act: mouse TMEM16A channel activation, primary screen; Q8BHY3; HEK293 TMEM16A/YFP-H148Q/I152L, iodide quench fluorescence; hits give low values; B-score at 10 µM; hit rate 0.3% among 340,000; AID 623877;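 active = fluorescence-ratio B-score plate-corrected deviation score at least 3 library SD below zero, with starting fluorescence score within 5 deviations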;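 note: channel opened by trigger with iodide after compound preincubation; score built on the fluorescence ratio of max minus min over baseline; more negative score means more quench and so TMEM16A activation or potentiation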
CHT block: inhibits the human high affinity choline transporter. Q9GZV3. B-score at 10 µM. hit rate 0.86% among 310,000. CHT-expressing cells, membrane potential dye, choline response; hits give low values;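 active = B-score over 3 SD under the library average, and starting fluorescence ratio not unusually high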;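 note: choline stimulus applied at its EC90 after an EC20 pre-addition; B-score computed on integrated fluorescence ratio after choline addition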
ANO1 block: blocks the mouse calcium-activated chloride channel TMEM16A; hit rate 1.2% among 310,000; Q8BHY3; HEK293 TMEM16A/YFP iodide influx fluorescence, ionomycin; normalized B-score (activity score, 25-100; higher = stronger inhibition) at 10 µM;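 active = ratio plate-corrected score three or more library SD toward inhibition, starting fluorescence score within five deviations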;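 note: score derived from kinetic fluorescence span divided by baseline fluorescence per well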
CHT allo act: human CHT allosteric activation | CHT-expressing cells, membrane potential dye, choline EC20; hits give high values; LV-AA mutant CHT in HEK293 cells | B-score at 10 µM | hit rate 0.49% among 310,000;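 active = initial fluorescence not abnormally high and integrated response B-score, plate-corrected, over 3 SD above library mean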
CHT act confirm: human CHT activation, confirmatory screen | AID 504833 | hit rate 91% among 2,500 | shares compounds with CHT allo act | activation, % at 10 µM | CHT-expressing cells, membrane potential dye fluorescence (FDSS); % of choline EC20–EC90 response window; HEK293 expressing CHT LV-AA mutant; choline added at its EC20;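 active = primary screen active, with duplicate mean activation above negative control mean plus 3 SD, cut at about 11% in these data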
HEK293 MP dye: CHT activator counter-screen hit in parental HEK293 cells | shares compounds with CHT allo act | membrane potential dye fluorescence (FDSS); measured after EC20 choline addition | ratio readout change at 10 µM, hits read low | hit rate 62% among 2,500 | AID 623908;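 active = duplicate-averaged ratio beyond 3 SD from buffer wells, up or down, though filed actives are nearly all decreases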
The depositor's hits bear a star; i = inactive; nt = no result shown; ! = not confirmed by another sample. Sampled rows, rich in hits. Any-hit rate of the full collection: about 2.3%.

SMILES	TMEM16A act	CHT block	ANO1 block	CHT allo act	CHT act confirm	HEK293 MP dye
O=C(c1nn(Cc2ccccc2)c(=O)c2ccccc12)N1CCN(c2ccccn2)CC1	i	i	i	7.6*	26*	i
COc1ccc(-c2nc3ccccc3n2Cc2ccc(C)cc2)cc1	i	i	i	i	nt	nt
COc1ccc(OC)c2c(C)cc(C)nc12	i	i	i	8.8*	57*	-81*
CCC(CC)COC(=O)C(C#N)c1nc2ccccc2nc1N1CCN(CC)CC1 (stereo not given)	i	i	i	i	32*	-37*
CC1=Nc2cccc3cccc(c23)N1C	i	i	i	7.4*	59*	-71*
O=P(c1ccccc1)(c1ccccc1)C(O)c1ccccn1 (stereo not given)	i	i	i	i	nt	nt
Cc1cc(N2CCC(C)CC2)nc2cccc(O)c12	i	i	i	6.8*	18*	-54*
Cc1cc(NCCCn2ccnc2)n2nc(-c3ccc(F)cc3)cc2n1	i	i	i	8*	42*	-71*
O=c1[nH]c(=S)[nH]c2nc(-c3ccccc3)cnc12	i	i	i	i	nt	nt
Cc1ccc([N+](=O)[O-])c(C(=O)N/N=C/c2cccnc2)c1	i	i	i	i	61*	-41*
O=C(O)c1ccc2c(=O)n3c(nc2c1)/C(=C/c1ccc(C(F)(F)F)cc1)CC3	nt	i	i	i	nt	nt
O=C(Cn1c(NCCCO)nc2ccccc21)c1ccc(Cl)cc1	i	i	i	i	nt	nt
CCOC(=O)N1CCN(c2nc(-c3cccs3)nc3ccccc23)CC1	i	i	i	6.7*	30*	i
O=C(/C=C/c1ccc2c(c1)S(=O)(=O)N(Cc1ccccc1)[C@H]2CC(=O)N1CCOCC1)N1CCOCC1	i	nt	nt	nt	nt	nt
OCCNc1nc(Nc2ccccc2)nc2ccccc12	i	i	i	i	nt	nt
C=CCn1cc(C(=O)OCC)c(=O)c2ccc(F)cc21	i	i	i	i	37*	-43*
COc1ccc(CN(C)C(=O)C(CCSC)NS(=O)(=O)c2ccc3c(c2)OCCO3)c(OC)c1OC (stereo not given)	i	nt	nt	nt	nt	nt
CN(C)CCNC(=O)C1CCN(S(=O)(=O)c2ccc3ccccc3c2)CC1	i	i	i	i	nt	nt
Clc1ccc(-n2cccc2CN2CCc3c([nH]c4ccccc34)C2c2ccccn2)nc1 (stereo not given)	i	i	i	7*	40*	i
COc1ccc(-c2noc(CNS(=O)(=O)c3ccc(NC(C)=O)cc3)n2)cc1OC	i	i	i	i	nt	nt
Cn1c(=O)[nH]c(=O)c2c1nc(SCCN1CCCCC1)n2Cc1ccccc1	i	i	i	9.9*	58*	-61*
CC(=O)c1cccc(NC(=O)c2ccoc2C)c1	i	i	i	i	nt	nt
O=C(NCC(c1ccccc1Cl)N1CCCC1)c1ccc(N2CCCC2=O)cc1 (stereo not given)	i	nt	nt	nt	nt	nt
O=C(c1nn(Cc2ccccc2)c(=O)c2ccccc12)N1CCc2ccccc2C1	i	i	i	8.4*	28*	i
COC(=O)CCC(=O)Nc1sc2c(c1C#N)CCCC2	i	i	i	9.2*	25*	i
SMILES	TMEM16A act	CHT block	ANO1 block	CHT allo act	CHT act confirm	HEK293 MP dye
CCCC(=O)Nc1nnc(SCC)s1	i	i	i	i	nt	nt
N=c1c2c(n(Cc3ccc(Cl)cc3)c3c1CCC3)CCC2	i	i	i	8.1*	51*	-42*
Cn1c(N/N=C/c2c[nH]c3ccccc23)nc2ccccc21	i	i	i	i	33*	-59*
O=C1CCCC(=O)C1C(=O)C1CCN(S(=O)(=O)c2ccccc2)CC1	i	i	i	i	nt	nt
O=C(CNC(=O)c1ccc(Cl)cc1Cl)OCCOc1ccccc1F	i	nt	nt	nt	nt	nt
CC(C)N(Cc1ccccc1)C(=O)COC(=O)c1c(F)cccc1F	i	nt	nt	nt	nt	nt
CCOC(=O)c1ccccc1NC(=O)COc1coc(CN2CCc3ccccc32)cc1=O	i	i	i	i	26*	i
COCc1cc(C)nc(SCC[N+](C)(C)CC(=O)c2ccc(Br)cc2)c1C#N	i	i	i	i	nt	nt
CC(=O)c1c(C)[nH]c(C(=O)NCCc2c[nH]c3ccccc23)c1C	i	i	i	i	nt	nt
CCN1/C(=C/c2cc[n+](C)cc2)C=Cc2cc(C)ccc21	i	i	i	i	21*	-61*
NCCCC[C@H]1CN=C(N)N1CCCCC1CCCCC1	i	i	i	11*	47*	-51*
CCc1nc2ccccc2c(C(=O)OCC(=O)N2CC(C)OC(C)C2)c1C (stereo not given)	i	i	i	i	nt	nt
N=c1c2c(n(Cc3cccc(Cl)c3)c3c1CCC3)CCCC2	i	i	i	8.8*	66*	-41*
COc1cccc(C2CNC3(CCCC(C)C3)c3[nH]c4ccccc4c32)c1OC (stereo not given)	i	i	i	i	18*	i
COc1ccc(NC(=O)c2cc(-c3ccccc3O)n[nH]2)cc1Cl	i	i	i	i	nt	nt
CC(C)N(CCCNC(=O)C1CCN(C(=O)c2cc3sccc3n2C)CC1)Cc1ccccc1	i	i	i	i	nt	nt
Cc1ccc(NCC(=O)c2ccc([N+](=O)[O-])cc2)cc1	i	i	i	6.4*	11*	-23*
CC[C@H]1CN2CCc3cc(OC)c(OC)cc3C2C[C@@H]1C[C@H]1NCCc2cc(OC)c(OC)cc21 (stereo not given in full)	i	i	i	14*	41*	-43*
Cn1c(=O)[nH]c(=O)c2c1nc(SCCN1CCCCC1)n2CCCc1ccccc1	i	i	i	i	53*	-54*
CCN(CC)CCNc1ccc(CO)c2sc3ccccc3c(=O)c12	i	i	i	6.4*	44*	-49*
COc1ccc(NS(=O)(=O)c2cc(NC(=O)CCc3ccc(OC)c(OC)c3)ccc2N2CCOCC2)cc1	i	nt	nt	nt	nt	nt
